Measurements published in PubChem BioAssay (NCATS).
Unmarked numbers belong to inactive results. No rule for the calls is given here.

system: HIV-1 nucleocapsid protein NCp7 (binding to TG oligonucleotide); experiment: HIV Nucleocapsid (AID 346); conditions: HIV-1 NC / fluorescein-TGTGTGTG probe, fluorescence polarization;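 also: potency is for inhibitors that block NC binding and lower polarization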
Procedure, shortened: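 10 nM TG4xF probe with 100 nM nucleocapsid protein in high-salt Hepes pH 7.5 (250mM NaCl) containing 1uM ZnCl2 and reducing agents. Compound inhibition of binding was read as fluorescein polarization after 1 hr at room temperature.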
Potency is read from the fitted curve at half-maximal effect.

**Q.** With `CS(=O)(=O)Nc1cccc(-c2nc(NCc3cccs3)c3ccccc3n2)c1` as the compound, how does the Potency read?
**A.** > 20 µM

**Q.** `CN(C)c1ncc2nc(CCc3ccccc3)c(=O)n(CCC#N)c2n1` was tested. Which Potency did it give?
**A.** > 20 µM

**Q.** For `CN1CCN(c2ncc3nc(-c4ccc(Cl)cc4)c(=O)n(C)c3n2)CC1`, which Potency is on record?
**A.** > 20 µM

**Q.** How did the Potency turn out when `COc1ccc(Oc2ncc3nc(-c4ccc(F)cc4)c(=O)n(CCC#N)c3n2)cc1` was run?
**A.** > 20 µM

**Q.** Which Potency does the source give for `O=C(Nc1ccccc1)N1CCCC2(CCNCC2)C1` here?
**A.** > 20 µM

**Q.** For `FC(F)(F)c1ccccc1-c1cc(NCc2cccnc2)ncn1`, which Potency is on record?
**A.** > 20 µM

**Q.** Which Potency does the source give for `c1ccc2c(Nc3ccncc3)nc(-c3ccoc3)nc2c1` here?
**A.** > 20 µM

**Q.** Which Potency does the source give for `COC(=O)N1CCC2(CC1)CCN(c1ccccc1)CC2` here?
**A.** > 20 µM

**Q.** How did the Potency turn out when `Cc1noc(C)c1C(=O)N1CCC2(CCN(C(=O)Nc3ccccc3)CC2)CC1` was run?
**A.** > 20 µM

**Q.** `c1cncc(-c2cc(NCc3cccs3)ncn2)c1` was tested. Which Potency did it give?
**A.** > 20 µM

**Q.** With `COc1cccc(-c2nc(NCc3cccnc3)c3ccccc3n2)c1` as the compound, how does the Potency read?
**A.** > 20 µM

**Q.** How did the Potency turn out when `CN1CCN(c2ncc3nc(-c4cccc(C#N)c4)c(=O)n(CCc4ccccc4)c3n2)CC1` was run?
**A.** > 20 µM

**Q.** With `O=C(c1cnccn1)N1CCC2(CC1)CN(c1ccncc1)C2` as the compound, how does the Potency read?
**A.** > 20 µM

**Q.** `Cn1c(=O)c(-c2cc(F)cc(F)c2)nc2cnc(Oc3ccccc3)nc21` was tested. Which Potency did it give?
**A.** > 20 µM

**Q.** Which Potency does the source give for `COc1ccc(CNc2ccnc(-c3ccc(N(C)C)cc3)n2)c(OC)c1` here?
**A.** > 20 µM

**Q.** How did the Potency turn out when `CCNc1ncc2nc(C)c(=O)n(CCc3ccccc3)c2n1` was run?
**A.** > 20 µM
